Where “and” joins values, the source holds several entries; their conditions need not be identical. Identical values can stand only once. Inconclusive results are not listed. A call without a number means that no potency is given here. More than one record can exist for a structure, and the calls need not agree. Calls of active or inactive are those of the source. The call rests on the fitted dose curve; in most records, active means well fitted curve in the direction sought with a large enough effect in the repeat runs; inconclusive means weak or mixed curves; inactive means no such curve, though single readings can be large; an effect the other way counts as inactive or inconclusive.
Tests used:
[1] = A CellTox Green Cytotoxicity Assay to monitor cytotoxicity in HEK293 cells - 32 hour (AID 1224881); further: nearly all actives have a fitted effect of over 40% in size; further: potency means the concentration at half of the fitted maximal effect
In short: (§1)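 Cells (HEK293, 600/well) and dye reagent are dispensed together. After 5 h at 37 C, 23 nL compound is pinned in. Plates stay at 37 C for 40 h with fluorescence read at 0h, 8h, 16h, 24h, 32h and 40h.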

[2] = A CellTox Green Cytotoxicity Assay to monitor cytotoxicity in HepG2 cells - 0 hour (AID 1224882); further: nearly all actives have a fitted effect of over 35% in size; further: potency means the concentration at half of the fitted maximal effect
In short: (§2)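 Cells and non-lytic dye reagent are dispensed together (600 HepG2 cells/well) and incubated 5 h before DMSO compound transfer. Kinetic fluorescence is then recorded in the same wells during 40 h at 37 C.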

[3] = A CellTox Green Cytotoxicity Assay to monitor cytotoxicity in HepG2 cells - 32 hour (AID 1224883); further: nearly all actives have a fitted effect of over 50% in size; further: potency means the concentration at half of the fitted maximal effect
In short: as §2

[4] = A CellTox Green Cytotoxicity Assay to monitor cytotoxicity in HEK293 cells - 8 hour (AID 1224884); further: nearly all actives have a fitted effect of over 35% in size; further: potency means the concentration at half of the fitted maximal effect
In short: as §1

[5] = qHTS RealTime-Glo MT Cell Viability Assay in HepG2 cells - 16 hour (AID 1224885); further: nearly all actives have a fitted effect of over 50% in size; further: potency means the concentration at half of the fitted maximal effect
In short: (§3)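 HepG2 cells (600/well) were dispensed with RealTime-Glo reagents, incubated 5 h at 37 °C, then treated with compounds in DMSO for up to 40 h. Nonlytic NanoLuc luminescence reflecting viable cells was read at each stated time point.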

[6] = qHTS RealTime-Glo MT Cell Viability Assay in HEK293 cells - 24 hour (AID 1224886); further: nearly all actives have a fitted effect of over 50% in size; further: potency means the concentration at half of the fitted maximal effect
In short: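 HEK293 cells seeded with NanoLuc/prosubstrate reagent, rested 5 h at 37 C, then dosed and kept at 37 C up to 40 h. Nonlytic real-time luminescence from viable cells read at 0, 8, 16, 24, 32 and 40 h.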

[7] = qHTS RealTime-Glo MT Cell Viability Assay in HEK293 cells - 8 hour (AID 1224887); further: nearly all actives have a fitted effect of over 50% in size; further: potency means the concentration at half of the fitted maximal effect
In short: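 Real-time viability in HEK293: signal arises when living cells convert a prosubstrate for NanoLuc in the medium, so luminescence tracks viable cell number. Compound (23 nL, DMSO) added 5 h post-seeding; kinetic reads at 0–40 h, 37 C.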

[8] = A CellTox Green Cytotoxicity Assay to monitor cytotoxicity in HEK293 cells - 16 hour (AID 1224888); further: nearly all actives have a fitted effect of over 35% in size; further: potency means the concentration at half of the fitted maximal effect
In short: as §1

[9] = qHTS RealTime-Glo MT Cell Viability Assay in HepG2 cells - 0 hour (AID 1224889); further: nearly all actives have a fitted effect of over 50% in size
In short: as §3

[10] = A CellTox Green Cytotoxicity Assay to monitor cytotoxicity in HepG2 cells - 8 hour (AID 1224890); further: nearly all actives have a fitted effect of over 45% in size; further: potency means the concentration at half of the fitted maximal effect
In short: as §2

| Structure (SMILES) | Potency [1] | Potency [2] | Potency [3] | Potency [4] | Potency [5] | Potency [6] | Potency [7] | Potency [8] | Potency [9] | Potency [10] |
| --- | --- | --- | --- | --- | --- | --- | --- | --- | --- | --- |
| CC(=O)C1=C(C)[C@@H]2C[C@@]3(C1)[C@H](C)CC[C@H]3C2(C)C | 36.2 µM (active) and inactive | inactive | inactive | inactive | inactive | inactive | inactive | inactive | inactive | inactive |
| CO[Si](OC)(OC)c1ccccc1 | inactive | inactive | inactive | inactive | inactive | inactive | inactive | inactive | inactive | inactive |
| CCCN[C@H]1CCc2nc(N)sc2C1 | inactive | inactive | inactive | inactive | inactive | inactive | inactive | inactive | inactive | inactive |
| CCC[C@H](N[C@@H](C)C(=O)N1[C@H](C(=O)O)C[C@@H]2CCCC[C@@H]21)C(=O)OCC | inactive | inactive | inactive | inactive | inactive | inactive | inactive | inactive | inactive | inactive |
| c1ccc2n[nH]nc2c1 | inactive | inactive | inactive | 9.5 µM (active) and inactive | inactive | inactive | inactive | inactive | inactive | inactive |
| Cc1cc(Cc2cc(C)cc(C(C)(C)C)c2O)c(O)c(C(C)(C)C)c1 | 49.2 µM (active) and 43.6 µM (active) | inactive | 43.9 µM (active) and 43.6 µM (active) | 49.2 µM (active) and inactive | 43.9 µM (active) and 43.6 µM (active) | 12.4 µM (active) and 15.5 µM (active) |  | 49.2 µM (active) | inactive | 43.9 µM (active) and 34.7 µM (active) |
| COc1ccc(COC(C)=O)cc1 | inactive | inactive | inactive | inactive | inactive | inactive | inactive | inactive | inactive | inactive |
| CC(C)(C)NCC(O)COc1ccccc1OCC1CCCO1 (stereo not given) | inactive | inactive | inactive | inactive | inactive | inactive | inactive | inactive | inactive | inactive |
| COc1ccc(Cc2cnc(N)nc2N)cc1OC | inactive | inactive | inactive | inactive | inactive | inactive | inactive | inactive | inactive | inactive |
| Oc1ccc(Cl)cc1Cc1cc(Cl)ccc1O | inactive | inactive | inactive | inactive | inactive | 22.3 µM (active) and 43.6 µM (active) | 25 µM (active) and inactive | inactive | inactive | inactive |
| C=CS(=O)(=O)O | inactive | inactive | inactive | inactive | inactive | inactive | inactive | inactive | inactive | inactive |
| COC(=O)/C=C/c1ccccc1 | inactive and 21.9 µM (active) | inactive | inactive | inactive and 34.7 µM (active) | inactive | inactive | inactive |  | inactive | inactive |
| CC(C)(C)c1ccccc1 | inactive | inactive | inactive | inactive | inactive | inactive | inactive | inactive | inactive | inactive |
| CC1=CC(=O)c2ccccc2C1=O | 19.5 µM (active) and 26.8 µM (active) | inactive | 43.6 µM (active) and 26.8 µM (active) | 21.9 µM (active) and 23.9 µM (active) | 43.6 µM (active) | 15.5 µM (active) |  | 21.9 µM (active) and 26.8 µM (active) | inactive | 54.9 µM (active) and 23.9 µM (active) |
| CCCCCCCCCCCC[N+](C)(C)C | 54.8 µM (active) and 17.4 µM (active) and 30.9 µM (active) | inactive | 43.5 µM (active) and 49 µM (active) and 43.6 µM (active) | inactive | inactive | 4.89 µM (active) | inactive | inactive | inactive | inactive |
| CCC(=O)/C=C/C1C(C)=CCCC1(C)C (stereo not given) | 49.1 µM (active) and inactive | inactive | inactive | 39 µM (active) and inactive | inactive | inactive | inactive |  | inactive | inactive |
| CCCC(=O)c1ccccc1 | inactive | inactive | inactive | inactive | inactive | inactive | inactive | inactive | inactive | inactive |
| Nc1nc(=S)c2[nH]cnc2[nH]1 | inactive | inactive | inactive | inactive | inactive | 21.9 µM (active) | inactive | inactive | inactive | inactive |
| Oc1c(Cl)cc(Cl)cc1Sc1cc(Cl)cc(Cl)c1O | 49.1 µM (active) and 43.6 µM (active) and inactive | inactive and 43.6 µM (active) | 44.4 µM (active) and 43.6 µM (active) and inactive | inactive and 43.6 µM (active) | inactive | 21.9 µM (active) | inactive |  | inactive | inactive and 43.6 µM (active) |

Source: PubChem BioAssay (Tox21)
